In PubChem BioAssay AID493170 (National Center for Advancing Translational Sciences (NCATS), 2011):
Results filed as inconclusive are left out. Unmarked numbers belong to inactive results. The source made the active and inactive calls. Calls follow the shape of the dose curve; as a rule, active = well fitted inhibition curve with a large enough effect; inconclusive = small, poorly fitted or top-dose-only effect, or effect the other way; inactive = flat fitted curve, though single readings scatter.

Each compound was assayed against Ubiquitin carboxyl-terminal hydrolase 2 (Homo sapiens) (UniProt O75604) (assay: Ub-rhodamine 110 based assay for inhibitors Ubiquitin-specific Protease USP2a). Conditions: USP2a Ub-rhodamine110 cleavage, fluorescence; series mostly up to 38.3 µM; activity change, negative = inhibition: at the top concentration.
How it was run: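 5 nM USP2a preincubated with compounds for 30 min at RT in 20 mM Tris-HCl pH 8.0, 2 mM CaCl2, 2 mM beta-mercaptoethanol, 0.05% CHAPS. Cleavage of 150 nM Ub-rhodamine 110 read kinetically (Ex 485/Em 531) for 7 min.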
% is scaled to controls: 0 for no effect and ±100 for the full control effect; potency is read from the fitted curve at half-maximal effect.
Also: nearly all actives have a fitted effect of over 50% in size.

Chain of Ubiquitin carboxyl-terminal hydrolase 2 (Homo sapiens) (O75604 whole entry, looked up): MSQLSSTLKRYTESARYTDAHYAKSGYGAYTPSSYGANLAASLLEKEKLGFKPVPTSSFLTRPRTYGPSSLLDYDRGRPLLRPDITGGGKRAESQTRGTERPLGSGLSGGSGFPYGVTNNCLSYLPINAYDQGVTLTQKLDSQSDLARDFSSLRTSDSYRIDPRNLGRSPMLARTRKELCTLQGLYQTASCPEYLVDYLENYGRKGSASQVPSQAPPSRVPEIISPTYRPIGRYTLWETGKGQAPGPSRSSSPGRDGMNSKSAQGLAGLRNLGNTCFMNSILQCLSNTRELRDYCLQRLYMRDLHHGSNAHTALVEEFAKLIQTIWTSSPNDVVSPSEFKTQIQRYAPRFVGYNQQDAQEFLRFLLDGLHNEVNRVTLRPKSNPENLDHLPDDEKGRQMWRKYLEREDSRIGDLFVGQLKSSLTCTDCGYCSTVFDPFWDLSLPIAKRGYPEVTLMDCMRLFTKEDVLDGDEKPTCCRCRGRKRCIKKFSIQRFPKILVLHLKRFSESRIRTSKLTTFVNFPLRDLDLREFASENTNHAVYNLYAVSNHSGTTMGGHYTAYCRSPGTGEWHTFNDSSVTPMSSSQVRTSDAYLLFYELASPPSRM

| SMILES | Potency | activity change, negative = inhibition [%] |
| --- | --- | --- |
| Cc1ccc(NC(=O)COC(=O)c2ccc(NC(=O)CC#N)cc2)cc1S(=O)(=O)N1CCOCC1 | 10 µM (active) | – |
| COc1ccccc1C(=O)n1nc(-c2cccnc2)nc1NCc1ccccc1 | – | -20.8 |
| CC(C)(C)C(=O)Nc1c2c(nc3c1CCC3)CCCC2 | – | -12.7 |
| NC(=O)CC(NC(=O)Cc1ccc(Br)cc1)c1ccc(N2CCC(Cc3ccccc3)CC2)c([N+](=O)[O-])c1 (centres undefined) | – | -3.24 |
| FC(F)Sc1ccc(NC(=S)NC2CCCCC2)cc1 | – | -3 |
| CCCCCCCCCCOC(=O)Cn1c(COc2ccccc2OC)[n+](C)c2ccccc21 | – | -13.7 |
| COc1ccc(-n2c(=S)[nH]c3cc(C(=O)NCc4ccc(F)cc4)ccc3c2=O)c(OC)c1 | – | -19.6 |
| COCCCNC(=O)C1CCN(c2nc(C)cc(C)n2)CC1 | – | -9.82 |
| CCOc1ccccc1C(=O)Nc1nnc(C(C)C)s1 | – | -14.6 |
| CCc1nnc(NC(=O)CSc2nccn2-c2cccc(C)c2)s1 | – | -13.4 |
| CCOC(=O)c1c(C)c(C(=O)O)n(C)c1C | – | -0.886 |
| CN1CCN(S(=O)(=O)c2ccc(N3CCN(S(=O)(=O)/C=C/c4ccccc4)CC3)nc2)CC1 | – | 1.29 |
| Cc1cc(C(=O)NCc2ccco2)on1 | – | -27.9 |
| Cc1cc(N2CCOCC2)nc(SCC(=O)c2ccc(Cl)cc2)n1 | – | -4.72 |
| Cc1nn(C)cc1CNC(=O)c1ccc(Br)o1 | – | -7.67 |
| COC(=O)C1CCN(C(=O)c2cc(-c3ccco3)nc3ccccc23)CC1 | 3.55 µM (active) | – |
| O=C(Nc1ccc(Nc2ccncc2)cc1)c1ccc(Nc2ccnc3ccc([N+](=O)[O-])cc23)cc1 | 7.08 µM (active) | – |
| O=C(Nc1ccc(N2CCCC2)cc1)C(c1ccccc1)c1ccccc1 | – | -19.6 |
| COc1cccc(C(=O)NC(C)c2ccc(-c3ccccc3)cc2)c1OC (centres undefined) | – | -7.15 |
| CCCOc1ccc(-c2nc(C#N)c(N3CCN(CC)CC3)o2)cc1 | – | -9.67 |

| SMILES | Potency | activity change, negative = inhibition [%] |
| --- | --- | --- |
| CCN1C(=O)CSc2ccc(C(=O)NC3CCCCC3)cc21 | – | 1.71 |
| Cc1ccc(C)c(OCC(=O)Nc2cc(NC(=O)COc3cc(C)ccc3C)cc(C(=O)O)c2)c1 | 11.2 µM (active) | – |
| CCCOC(=O)CCCCC1SCC(NC(=O)OC)C1NC(=O)OC (centres undefined) | – | 6.99 |
| Cc1ccc(/C=C2/SC(=S)N(c3ccc(S(=O)(=O)Nc4nccs4)cc3)C2=O)cc1 | 3.55 µM (active) | – |
| COC(=O)N/N=C\c1cc(Br)ccc1OCc1ccccc1 | – | -10.6 |
| Cc1ccc(C(=O)NCc2ccc3c(c2)OCO3)cc1N1CCCC1=O | – | -7.01 |
| Cc1ccc(N=C2NC(=O)/C(=C/C=C/c3ccco3)S2)cc1C | 5.01 µM (active) | – |
| O=C(O)c1cccc(S(=O)(=O)NNc2ccccc2C(F)(F)F)c1 | – | -7.76 |
| O=C(Nc1ccc2nc(-c3ccco3)c(-c3ccco3)nc2c1)N1CCN(c2ccccn2)CC1 | 3.55 µM (active) | – |
| O=C(/C=C/c1ccc(Cl)c([N+](=O)[O-])c1)Nc1ccc(N2CCCC2)cc1 | 12.6 µM (active) | – |
| N#Cc1cc(Sc2ccccn2)c(Sc2ccccn2)cc1C#N | – | -10.2 |
| O=C(Nc1ccc(Oc2ccc(Cl)cc2)cc1)c1ncn[nH]1 | – | 0.92 |
| O=C1CCCc2nc(N3CCN(c4ccccc4)CC3)ncc21 | – | -18.7 |
| COc1cc(C)ccc1OCCOc1cc(C)ccc1Cl | – | -9 |
| Cc1ccccc1N=C1NC(=O)CS1 | – | 1.95 |
| CC(=O)N1c2c(cc(Br)cc2S(=O)(=O)NCc2cccnc2)CC1C (centres undefined) | – | -1.19 |
| Cc1ccc(C)n1-c1cc(S(=O)(=O)N2CCOCC2)ccc1N1CCCC1 | – | -24.9 |
| O=C1CS/C(=C/C(=O)c2ccccc2)N1 | – | -10.4 |
| COC(=O)c1c(NC(=O)c2cccnc2)sc(C)c1C | – | 0.753 |
